Hits are enriched below; roughly 2.8% of the tested compounds scored in any of these assays.
IP6K1 inhibitor: blocks human inositol hexakisphosphate kinase 1; IP6K1 kinase, ADP-Glo luminescence, 2 h; active compounds read low; activity change, % (series mostly up to about 58 µM); actives 0.81% (n = 140,000); in the data active = activity change below about -25%
Target sequence (Q92551 whole entry, looked up): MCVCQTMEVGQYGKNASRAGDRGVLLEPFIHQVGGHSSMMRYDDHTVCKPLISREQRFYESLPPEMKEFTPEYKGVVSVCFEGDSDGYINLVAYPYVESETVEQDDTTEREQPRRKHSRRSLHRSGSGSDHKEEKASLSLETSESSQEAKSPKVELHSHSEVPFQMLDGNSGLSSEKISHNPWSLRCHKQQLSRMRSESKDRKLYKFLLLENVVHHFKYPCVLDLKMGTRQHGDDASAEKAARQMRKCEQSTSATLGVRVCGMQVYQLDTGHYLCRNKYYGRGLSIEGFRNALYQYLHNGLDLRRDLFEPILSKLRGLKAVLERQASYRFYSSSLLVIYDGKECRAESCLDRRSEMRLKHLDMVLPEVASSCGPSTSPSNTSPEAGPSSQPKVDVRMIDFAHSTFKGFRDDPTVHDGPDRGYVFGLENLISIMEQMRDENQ
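ADP-Glo luminescence measures ADP made by human IP6K1 during a 2 h RT reaction with ATP/IP6 (mix at 1.3 mM/130 uM); top library doses 57.5 and 19.1 uM final.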
KDM5B inh: KDM5B demethylase inhibition; KDM5B demethylase, FDH-coupled NADH fluorescence (FDH is formaldehyde dehydrogenase); actives 2.6% (n = 220,000); AID 1347165; Q9UGL1; Potency, µM (titrated, usually from 57.7 µM), hits mostly inhibitors; active = well fitted inhibition curve with a large enough effect; inconclusive = small, poorly fitted or top-dose-only effect; inactive = no such curve, though single readings can be large or run the other way; also: nearly all actives have a fitted effect of over 70% in size
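Coupled FDH/NAD⁺ fluorescence readout. KDM5BΔAP 200 nM final; compound titration, 10 min RT preincubation; substrate mix 12.5 µM H3K4me3, 25 µM 2-OG, 50 µM Fe(II), 100 µM ascorbate, 0.25 mM NAD⁺, 0.25 U/mL FDH; ΔRFU over 30 min.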
Of the large screens only hits and unclear results are named; the others gave an inactive call; ! = a repeat was not active.

Cc1cc(F)ccc1NC(=O)c1ccc2c(c1)n(Cc1cccc(F)c1)c(=O)c1ccnn12	none
CCOc1ccc(-c2cc3c(=O)n(CCNC(=O)Cc4cccc(F)c4)ccn3n2)cc1	KDM5B inh inconclusive
CC(C)Cc1nc2nccc(-c3cccs3)n2n1	KDM5B inh 25.1µM
NC(=O)NCCC(=O)N1CCc2[nH]nc(-c3cccc4ccccc34)c2C1	none
O=C(NCC(=O)N1CCCC1)c1ccc(-c2cccc(C(F)(F)F)c2)cc1	none (no result: KDM5B inh)
Cc1c(Cl)cccc1NC(=O)c1cc2n(n1)CC(c1ccc(Cl)cc1)OC2 (configuration not stated)	KDM5B inh 25.1µM
O=C(NC1CCCCC1)c1ccc2nnc(C3CCCC3)n2c1	none (no result: KDM5B inh)
Cc1ccc(C)c(-n2nc(-c3c(C)nc4scc(CC(=O)NCc5ccco5)n4c3=O)cc2C)c1	KDM5B inh 20µM
Cc1cc(C)c(CNC(=O)c2cc(-c3ccnn3C)cc3c2OCCN3C)c(=O)[nH]1	KDM5B inh 35µM
Cc1ncc(CO)c(CN2CCC3(Cc4ccccc4CNC3=O)C2)c1O (configuration not stated)	KDM5B inh 79.4µM
Cc1ccc(C(=O)NC2CCN(c3cc(-c4cccs4)[nH]n3)C2)cc1F (configuration not stated)	KDM5B inh 4µM
COCCCNc1ncnc2sc3c(c12)CCN(Cc1cccnc1)C3	none
COc1cccc([S+](=O)([O-])N2CCCC3(COc4ccccc4C(=O)N3)C2)c1 (configuration not stated)	KDM5B inh 25µM
COCCNC(=O)C1CCCN1Cc1cccc(-c2cccc(OC)c2)c1 (configuration not stated)	none (no result: KDM5B inh)
CCC(C(=O)c1ccc(OC)cc1)C(=O)c1ccc(OC)cc1	none (no result: IP6K1 inhibitor)
O=C1c2cnc(-c3ccoc3)nc2OCCN1Cc1ccc(F)cc1F	KDM5B inh 35.5µM
CC(C)CC(NC(=O)/C(=C/c1ccccc1)NC(=O)c1ccccc1)C(=O)O (configuration not stated)	none (no result: IP6K1 inhibitor)
Cc1cccn2cc(CSc3nnc(-c4ccccc4)o3)nc12	none (no result: IP6K1 inhibitor)
O=C(N[C@@H]1CCOC[C@H]1OCCO)c1cccc(-c2ccco2)c1	KDM5B inh 28.2µM
Cc1ccc(NC(=O)C2CCN(c3ccnc4ccnn34)CC2)cc1	none (no result: KDM5B inh)
O=C(NCc1ccc(F)c(F)c1)c1ccc2nnc(Cc3ccc(Cl)cc3)n2c1	none (no result: KDM5B inh)
O=C(NCc1ccccc1Cl)c1cc2n(n1)CC(c1ccc(Cl)cc1)OC2 (configuration not stated)	none
O=C(NCc1ccc2c(c1)OCO2)c1nc(-c2ccc(F)cc2)c2ccccn12	KDM5B inh inconclusive
Cn1c(Cn2cccn2)nnc1C1CC(NC(=O)c2sccc2N)C1 (configuration not stated)	KDM5B inh 16µM!
O=C(NCc1ccc(C(F)(F)F)cc1)[C@@H]1CCCN1c1nccc(Nc2ccccc2Cl)n1	none (no result: KDM5B inh)
CCOc1cccc(-c2noc(-c3nnn4c3COC(c3ccc(OC)cc3)C4)n2)c1 (configuration not stated)	KDM5B inh 17.8µM
O=c1c2nc(-c3ccsc3)ccc2ncn1Cc1ccccc1	KDM5B inh 40µM
CSCC(=O)N[C@H]1CCN2C(=O)c3cc(-c4ccc(SC)cc4)ccc3NC(=O)[C@H]12	KDM5B inh inconclusive
COc1cccc(-c2cccc(C(=O)N3CCCC3C(=O)N3CCN(C(C)=O)CC3)c2)c1 (configuration not stated)	none (no result: KDM5B inh)
COCCOc1ccc(-c2nc(C)ccc2OC)cc1	KDM5B inh 25.1µM
CCNC(=O)c1cccnc1OC1CCN(C(=O)CC)C1 (configuration not stated)	none
O=C(NCc1ccc(F)cc1)c1ccc2nnc(-c3cc(C(F)(F)F)cc(C(F)(F)F)c3)n2c1	none (no result: KDM5B inh)
O=C(NCc1cccs1)c1ccc(-c2ccccc2)cc1	none (no result: IP6K1 inhibitor)
CN1CCN(C2CCN(Cc3ccccn3)C2=O)CC1 (configuration not stated)	none
Cc1cc(Cl)ccc1-c1ccc(C=O)cc1	KDM5B inh 79.4µM
N#Cc1cccnc1-c1ccc(C(=O)N2CCC(N[S+](=O)([O-])c3cccs3)CC2)cc1	none (no result: KDM5B inh)
Cc1ccc(CC(=O)NCc2nnc3c(-c4nc(C5CC5)no4)cccn23)cc1	KDM5B inh inconclusive
CC(C)c1noc(-c2ccn3c(CNC(=O)c4ccc(N(C)C)cc4)nnc3c2)n1	KDM5B inh 22µM
O=C(NC1CCCN(c2nc3ncccc3o2)C1)c1cccc(Cl)c1 (configuration not stated)	none
O=C(Nc1ccc(Cl)nc1)c1cccn2cncc12	KDM5B inh inconclusive
Cc1ccccc1C(=O)N1CCc2nc(C3CC3)nc(-c3ccc(O)cc3)c2C1	none (no result: KDM5B inh)
Cc1ccc(Cc2ccccc2C(=O)N2CCOC(C(F)(F)F)C2)cc1 (configuration not stated)	none
COc1ccc(C2Cn3nnc(-c4noc(-c5cc(F)ccc5Cl)n4)c3CO2)cc1 (configuration not stated)	none
CCc1ccccc1-n1nc(-c2c(C)nc3scc(CC(=O)NCc4ccccc4)n3c2=O)cc1C	KDM5B inh inconclusive
O=C(NCCc1ccccc1)c1ccc2nnc(-c3ccoc3)n2c1	none (no result: KDM5B inh)
Cn1cc(-c2cnc3[nH]cc(CC(=O)Nc4ccc(C(F)(F)F)cc4)c3c2)cn1	KDM5B inh inconclusive
COc1cccc(C(=O)NC2CCN(C(=O)c3ccc(-c4ncccc4C#N)cc3)CC2)c1	none (no result: KDM5B inh)
COc1ccc([S+](=O)([O-])c2nnn3c2nc(NC2CC2)c2ccccc23)cc1	KDM5B inh 89µM
Cc1ccc(-c2cc(N3CCCN(C(=O)CCc4ccccc4)CC3)n[nH]2)cc1C	KDM5B inh 15.8µM
CC(C)NC(=O)[C@@H]1C[C@@H](NC(=O)c2cnc3c(O)cccn3c2=O)CN1C	KDM5B inh 35µM
CCc1c(C)nc2c(-c3cnn(-c4cc(CO)ccn4)c3)c[nH]n2c1=O	none (no result: KDM5B inh)
O=C(c1cccc(O)c1)N1CC=C(c2cnc3cnc(-c4ccccc4)cn23)CC1	KDM5B inh 28µM
Cc1c(CN2CCCC(C(=O)Nc3cccc(-c4cc5ccccc5[nH]4)c3)C2)cnn1C (configuration not stated)	KDM5B inh 28.2µM
Cc1nc2cnccn2c1C(=O)NCc1ccccc1Cl	none (no result: KDM5B inh)
Cc1ccc(CN2CC[C@@H]3[C@H]2C(=O)NC[C@H](CCC(=O)N2CCN(c4ccccn4)CC2)N3C)cc1	KDM5B inh 31.6µM
O=C1CCN(CC(O)C(F)(F)F)c2ccc(F)cc2CN1Cc1ccccc1 (configuration not stated)	none (no result: KDM5B inh)
CCn1c(C2CCCN(C(=O)Nc3ccccc3F)C2)nn(C)c1=O (configuration not stated)	none (no result: KDM5B inh)
Cc1nc2c(s1)C[C@@H]1[C@](C)(CO)[C@H](O)CC[C@@]1(C)[C@@H]2CC(=O)NCc1cccnc1	none
Cc1nc(CSCC(=O)NCc2cccs2)cs1	none (no result: IP6K1 inhibitor)

Bioassay records as filed in PubChem.
